# Only some compounds are listed: those with a hit (about 2.4% of all), similar ones and a draw of the others.
# Nrf2 inh – blocks Nrf2 signaling; A549 ARE-Fluc reporter, luciferase luminescence, 18-24 h; Potency, µM (highest dose often 46 µM), for the others: at the highest dose activity change, negative = inhibition, hits mostly inhibitors; actives 2.1% (n = 360,000); note: % is set by controls: 0 for no effect and ±100 for the full control effect; nearly all actives have a fitted effect of over 60% in size
#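 Quantitative HTS in A549 cells stably bearing an antioxidant response element-firefly luciferase construct. Inhibition of Nrf2-driven transcription was scored by luminescence after 18-24 h of compound exposure at 37 °C.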
# Epigenetic derep – derepresses silenced GFP reporter in murine cells | Potency, µM (series often up to 53.9 µM), for the others: top-dose GFP activation, usual class: activators | AID 1865 | actives 0.2% (n = 280,000) | murine LDR cells, GFP reporter derepression, 30 h; note: % of control where 0% means no effect; nearly all actives have a fitted effect of over 60% in size
#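 Murine LDR cells bearing a silenced CMV-driven GFP reporter were exposed to compound for 30 h at 37 C. After PBS washes, GFP-positive cells (20-120 um objects) counted by laser-scanning microplate cytometry.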
# A549 viability – kills or reduces viability of A549 cells in Nrf2 counter-screen | actives 0.16% (n = 390,000) | A549 ARE-Fluc cells, CellTiter-Fluor viability, 18-24 h | Potency, µM (titrated, usually from 46 µM), inactives show at the top dose activity change, negative = cytotoxicity, actives largely listed as inhibitors; note: % is set by controls: 0 for no effect and ±100 for the full control effect
#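 Cytotoxicity counterscreen: CellTiter-Fluor fluorescence was measured in A549 ARE_Fluc cells after 18-24 h of compound exposure in a concentration series. The subsequent BugLite luminescent read reports ARE-luciferase activity.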
# PINK1 modulator – modulators of PINK1 expression; Potency, µM (top dose mostly 76.6 µM), for inactives: at the top dose activation (PINK1 increase), most hits filed as activators; actives 0.2% (n = 410,000); PINK1 immunofluorescence, high-content cytometry, 24 h; AID 624263; active = well fitted activation curve with a large enough effect; inconclusive = small, poorly fitted or top-dose-only effect; cell line not stated here; note: % of control where 0% means no effect; nearly all actives have a fitted effect of over 65% in size
#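 Measures PINK1 amount and localization on or inside mitochondria by immunofluorescence. Stable cells get compounds at 5 concentrations for 24 hours before fixation and staining; CCCP controls included.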
# Nrf2 ARE act – Nrf2 pathway activation. AREc32 ARE-luciferase reporter (MCF7-derived line), luminescence, 24 h. Potency, µM (series often up to 46.1 µM), without a hit: at the highest dose activation, most hits filed as activators. actives 0.31% (n = 410,000); note: % of control where 0% means no effect; nearly all actives have a fitted effect of over 65% in size
#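 Quantitative high-throughput format: AREc32 reporter cells, 1000 per well, received compound by pin transfer and were incubated 24 hr at 37 deg C, 5% CO2, before Steady-Glo luminescence detection.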
# * marks the source's active call; other numbers are inactive results; ? = inconclusive; . = no result given; ! = not confirmed by another sample; [ ] = dose if it differs, or a comment. Unless noted, calls come from the whole dose curve; as a rule, active = well fitted curve in the direction sought with a large enough effect; inconclusive = small, poorly fitted or top-dose-only effect, or another doubt; inactive = no such curve, though single readings can be large; an effect the other way counts as inactive or inconclusive. Potency is the fitted concentration of half-maximal effect.
SMILES,Nrf2 inh,Epigenetic derep,A549 viability,PINK1 modulator,Nrf2 ARE act
C/C(=N\NC(=O)c1ccc(Cl)cc1)c1ccccn1,3.7µM*,.,?,-1%,?
CN1/C(=C\C(=O)c2cccs2)Sc2ccccc21,.,0%,-28%,0%,4µM*
O=C(NCCNc1ccc([N+](=O)[O-])cc1C(F)(F)F)c1ccc(F)cc1,21µM*,-1%,?,2%,2%
CCS(=O)(=O)Nc1cc(C(=O)N2CCC[C@H]2CO)c2c(c1)nc(-c1ccccc1)n2C,.,.,.,1%,.
Cc1nn(-c2ccc(F)cc2)c(Cl)c1C(=O)OC(C)C(=O)N(C)C1CCCCC1 (configuration not stated),18µM*,.,-7%,3%,9%
Cc1ccc(CN2CCc3c(OCc4ccc(F)cc4)cccc3C2=O)cc1,?,0%,3%,13%,2%
O=[N+]([O-])c1ccc(Nc2ccccc2)c2nonc12,-28%,.,?,21%,20%
CC(=O)c1c(C)[nH]c(C(=O)CSc2ncnc3sc(-c4ccccc4)cc23)c1C,5.2µM*,19%,-7%,4%,0%[9.22 µM]
O=C(Cc1ccc(Cl)cc1Cl)Nc1ccncc1,16µM*,.,3%,9%,0%
Cc1ccccc1C1(CC(=O)N2CCCC2c2nccs2)CC(=O)N(C2CCCC2)C1=O (configuration not stated),.,.,.,0%,.
CC(=O)N1CCc2cc(S(=O)(=O)N3CCN(S(=O)(=O)c4c(F)cccc4F)CC3)ccc21,-17%,.,0%,.,.
FC(F)Oc1ccc(-c2csc(=Nc3cccnc3)n2CC2CCCO2)cc1 (configuration not stated),15µM*,-4%,0%,1%,1%
COc1ccc(C2=Nn3c(nnc3-c3cccc(OC)c3OC)SC2)cc1,15%,.,-7%,.,.
Cc1ccc(C(=O)O/N=C/c2c(N3CCOCC3)n(C)c3ccccc23)cc1,?,2%,-1%,0%[38.3 µM],-1%
COc1ccc(CCNC(=O)c2ccc(Cl)c(S(=O)(=O)N3CCCC3)c2)cc1,16µM*,.,-5%,3%,-1%
Cc1ccc(-n2nnnc2C2CCN(S(=O)(=O)c3ccc(OC(F)(F)F)cc3)CC2)cc1,6%,-2%,1%,0%,0%
COc1ccc(NS(=O)(=O)c2ccc(C)c(C(=O)N(C)Cc3ccc(C)cc3)c2)cc1,?,.,-14%,-1%,0%
O=C1c2ccccc2C(=O)N1Cc1ccncc1,9%,.,6%,.,.
O=C(Nc1cc2c(oc1=O)CCCC2=O)c1cccc(Cl)c1,16%,-1%,7%,24%[38.3 µM],11µM*
O=C(Nc1ccc(S(=O)(=O)N(Cc2ccccc2)c2ccccc2)cc1)c1ccc(F)cc1,23µM*,-3%,-9%,3%,1%
Cc1cccc(NC(=O)CSc2nc3ccccc3c(=O)n2C)c1,12µM*,.,-5%,2%,0%
Cc1oc2ncn(C)c(=O)c2c1C(=O)NCCCN(Cc1ccccc1)C(C)C,?,-1%,2%,0%,0%
CCOC(=O)c1ccc(N2C(=O)c3n[nH]c(-c4ccco4)c3C2c2cccc(F)c2)cc1 (configuration not stated),21µM*,3%,?,1%,-3%
O=C(Nc1ccc(S(=O)(=O)NCc2ccco2)cc1)c1ccncc1,13µM*,-1%,-4%,1%,7%
O=C1CC(c2cc(F)cc(F)c2)c2cc3c(cc2N1)OCO3 (configuration not stated),?,1%,0%,0%,0%
SMILES,Nrf2 inh,Epigenetic derep,A549 viability,PINK1 modulator,Nrf2 ARE act
OC1(c2cccc(C(F)(F)F)c2)CCN(c2ncnc3c2[nH]c2ccc(F)cc23)CC1,12µM*,0%,21µM*,25%,-3%
CN(CC(=O)Nc1c(Cl)cccc1Cl)C(=O)c1ccccc1SCC(=O)N1CCCC1,4%,.,11%,0%,0%
Cc1nn(-c2ccccc2)nc1C(=O)c1c(C)[nH]n(-c2ccccc2)c1=O,21µM*,-4%,?,3%,0%
c1ccc(CN2CCC(CNc3ncnc4ccccc34)C2)cc1 (configuration not stated),21µM*,.,-13%,-4%,0%
CC(=O)c1ccccc1-c1ccc2c(c1)CC(CNC(=O)C[C@@H]1C[C@@H](C)NC(=S)N1)O2 (some centres not stated),.,.,.,0%,.
CC(=O)N1c2ccc(S(=O)(=O)NCC3CCC(C(=O)Nc4cccc(C)c4C)CC3)cc2CC1C (configuration not stated),?,-1%,7%,0%,4%
CC(/C=C/c1ccco1)=N\NC(=O)CNc1ccc2ccccc2c1,0%,-4%,0%,6%,10µM*
COc1ccc(NC(=O)[C@H](C)NC(N)=O)cc1S(=O)(=O)Nc1cc(C)ccc1Br,2%,-3%,-7%,1%,0%
COc1ccc(Nc2nc(C)nc3sc4c(c23)CCC4)cc1O,-1%,3%,-13%,16%,6.3µM*
CCn1c(CNC(=O)c2cc(OC)c(OC)c(OC)c2)cc2ccccc21,21µM*,.,1%,7%,1%
O=C1N/C(=C\c2ccccc2)c2ccccc21,?,1%,13%[1.84 µM],?,8.9µM*
CCOc1cc(/C=N/Nc2nc3ccccc3[nH]2)cc(Br)c1OCC(=O)N(C)C,18µM*,1%,-11%,-1%,0%
CCN(CC)CC(=O)c1c(N)n(Cc2ccccc2)c(=O)n(C)c1=O,-11%,-2%,2%,0%,0%
CC(NC(=O)Cn1c(NCCO)nc2ccccc21)C1CC2CCC1C2 (configuration not stated),-20%,-1%,1%,-1%,0%
COc1ccc(S(=O)(=O)c2c(SC)nn(CC(=O)Nc3ccc(C)c(Cl)c3)c2N)cc1,23µM*,5%,?,?,0%
COc1ccccc1-n1c(=S)sc2c(=O)n(Cc3ccco3)c(SC)nc21,8.2µM*,-2%,2%,3%[38.3 µM],0%
CCOC(=O)N1CCC(NC(=O)c2ccc(CO)c(C(=O)NC3CCN(C(=O)OCC)CC3)c2)CC1,4%,2%,0%,0%,0%
CC(C)c1ccc(NC(=O)C(c2ccccc2)N2CCC3(CC2)OCCO3)cc1 (configuration not stated),15µM*,-3%,-23%,-2%,0%
CC(=O)Oc1ccccc1-c1nc(/C=C/c2ccccc2)no1,?,.,0%,6%,11µM*
O=C1c2cc(F)ccc2-n2c1nc1ccccc1c2=O,6.5µM*,.,12µM*,1%,3%
Nc1c(C(=O)Nc2ccc(F)cc2)sc2nc(-c3ccco3)ccc12,-6%,-1%,16%,10%,?
OCC1CCCN(c2nc3cc4c(cc3cc2CNCc2cccc(C(F)(F)F)c2)OCO4)C1 (configuration not stated),.,.,.,0%,.
OC1(c2cccnc2)CCN(Cc2ccc3c(c2)CN(Cc2cccc(C(F)(F)F)c2)CCO3)CC1,.,.,.,-1%,.
CN(C)c1oc(/C=C/c2ccccc2)nc1C#N,?,0%,?,1%,7.9µM*

# Assay outcomes from PubChem BioAssay.
